# Measurements published in PubChem BioAssay (NCI).
# This is part of a sample that, as a whole, favours compounds with a hit. Of some 79,000 tested, about 15% had one in any assay. The source made the active and inactive calls. No stated cut-off is given here; in the data, active means growth inhibition above about 70%; inactive means the rest.
# Test: NCI Yeast Anticancer Drug Screen. Data for the mlh1 rad18 strain (AID 175)
# Conditions: S. cerevisiae mlh1 rad18 strain growth inhibition; at 50.0 µM; hits give high values
# Outline: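 Test agents were incubated with a yeast strain of defined genotype (DNA damage repair defect). Inhibition of growth was derived by comparison with vehicle-exposed cultures.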
row,Compound,growth inhibition
1,COc1ccc2c(C)[n+]3ccc4cc(OC)c(OC)cc4c3cc2c1 (tested in a mixture with another compound),32.8% (inactive)
2,CC12CCC(C(S(=O)(=O)O)C1=O)C2(C)C (stereo not given) (tested in a mixture with another compound),0.55% (inactive)
3,COc1ccc(OC)c(C(O)P(=O)(c2ccccc2)c2ccccc2)c1 (stereo not given),27.2% (inactive)
4,COc1ccc(C(O)Cc2cc(=O)cc(-c3ccccc3)[nH]2)cc1 (stereo not given),-1.4% (inactive)
5,COc1ccc(CCc2ccc(Cl)cc2)cc1,-4.5% (inactive)
6,COC(=O)[C@@]1(C(C)CC(=O)O)CCCCC1=O (stereo not given in full),-13.2% (inactive)
7,CCOC(=O)COc1ccc(Cl)cc1C,-17.2% (inactive)
8,C=CCc1cc(C(=O)C(=O)c2cc(CC=C)c(OC(C)=O)c(OC)c2)cc(OC)c1OC(C)=O,8.25% (inactive)
9,CCOC(=O)Sc1nccn1C,-0.45% (inactive)
10,OC(CSCc1ccccc1)c1ccccc1 (stereo not given),3.1% (inactive)
11,CC1CCCCN1P(N1CCCCC1C)N1CCCCC1C (stereo not given),33.5% (inactive)
12,O=C(O)CC(SSCc1ccccc1)C(=O)O (stereo not given),20.8% (inactive)
13,COc1ccc(NC(=O)CC(=O)N2N=C(N(CCC#N)c3ccccc3Cl)CC2c2ccccc2)cc1 (stereo not given),-28.9% (inactive)
14,CC(=O)OC1CCC2C(C)(CCC3C2(C)CCC2(C)C4CC(C)(C)CCC4(C)CCC32C)C1C (stereo not given),-11.8% (inactive)
15,CCN(CC)C(N)=Nc1cc2ccccc2c2ccccc12,5.25% (inactive)
16,CCOC(=O)CC/C(=C\NC(=O)c1ccccc1)NC(=O)c1ccccc1,1.9% (inactive)
17,OCC(O)C(O)C(O)c1nn(-c2ccccc2)c2nc3ccccc3nc12 (stereo not given),17.2% (inactive)
18,N#CC(c1ccc(O)cc1)N1CCN(C(C#N)c2ccc(O)cc2)CC1 (stereo not given),-43.4% (inactive)
19,O=C(O)c1cccnc1-c1ccccc1,-12.2% (inactive)
20,CCOC(=O)C(NC(N)=O)C(=O)OCC,4.7% (inactive)

row,Compound,growth inhibition
1,CC(=O)Nc1ccccc1/C=C\c1ccccn1,-11.7% (inactive)
2,CC(=O)OC(C)c1cc2c(s1)C(=O)c1sccc1C2=O (stereo not given),89.5% (active)
3,C=C1CN(C2=NCCO2)C1,4.05% (inactive)
4,CCC(=O)C(=O)C1CCCCC1=O (stereo not given),-0.05% (inactive)
5,CC(=O)c1cccc(NC(=O)c2c(Br)c(Br)c(Br)c(Br)c2C(=O)O)c1,-3.1% (inactive)
6,CN(/N=C/C=N/N(C)C1=NCCCCN1)C1=NCCCCN1,-11.8% (inactive)
7,Cc1cc2c(cc1C)[n+](=O)c(C(=O)CC(=O)C(=O)Nc1ccccc1C)c(C)n2[O-],9.3% (inactive)
8,CCc1n[nH]c(=O)n1/N=C/c1c(O)ccc2ccccc12,18.9% (inactive)
9,CCc1cc2c(cc1C(=O)/C=C\c1cccc3ccccc13)C(C)(C)CCC2(C)C,15% (inactive)
10,Cc1nc2ccc(Br)cc2c(=O)n1-c1ccc(N=Cc2ccccc2Cl)cc1,34.8% (inactive)
11,O=C1c2cccc3c(Br)ccc(c23)C(=O)N1CCCN1CCOCC1,60.2% (inactive)
12,COc1cc(OC)c(NC(=O)CC2SC(N)=NC2=O)cc1Cl (stereo not given),20.6% (inactive)
13,CN1C(=O)C(O)Nc2ncncc21 (stereo not given),-33.2% (inactive)
14,BrC12c3ccccc3C(Br)(c3ccccc31)c1ccccc12,6.2% (inactive)
15,N#CC1=C(c2ccccc2)C(=C2Nc3ccccc3N2)C2S/C(=C\c3ccccc3)C(=O)N2C1=N (stereo not given),26.8% (inactive)
16,O=C(CCCCCCC(=O)ON1C(=O)CCC1=O)ON1C(=O)CCC1=O,-4.1% (inactive)
17,Cc1ccc(-c2cc(-c3ccco3)c(C#N)c(=O)[nH]2)cc1,6.8% (inactive)
18,CCCCCC/C=C/C(N)=O,8.35% (inactive)
19,COc1ccc(OC)c(N=Cc2ccc(C=Nc3cc(OC)ccc3OC)cc2)c1,-5.8% (inactive)
20,O=C1c2c(ccc3c2CCC3)CC12Cc1cc3c(cc1C2)CCC3,-15.2% (inactive)
